Giardia killer: kills Giardia lamblia; Giardia lamblia trophozoite viability; activity change, % at 7.66 µM, hits read low; actives 0.15% (n = 340,000); AID 540267; in the data active = activity change below about -80%; inconclusive = between about -30% and that limit;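 also: parasites exposed to compound for two days anaerobically before the ATP read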
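Giardia trophozoites, 100 cells per well, were exposed to compounds for 48 hrs at 37 deg C under anaerobic conditions; viability was then read as ATP content by bioluminescence after 15-30 min at room temperature.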
TDP1 cell CPT: growth inhibition of DT40 Tdp1-/-;hTDP1 cells with camptothecin (screen for TDP1 inhibitors) | Potency, µM (doses to about 46.2 µM), for the others: top-dose activity change, negative = growth inhibition, usual class: inhibitors | actives 12% (n = 420,000) | AID 686979 | chicken DT40 Tdp1-/-;hTDP1 cells + 20 nM CPT, ATP luminescence, 48 h; also: potency is read from the fitted curve at half-maximal effect; nearly all actives have a fitted effect of over 55% in size
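Chicken DT40 Tdp1-/- cells complemented with human TDP1, 400 cells/well, exposed to compounds plus 20 nM camptothecin for at least 48 h at 37 C; viability read as ATP content by CellTiter-Glo luminescence.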
TDP1 block: blocks human tyrosyl-DNA phosphodiesterase 1; Q9NUW8; recombinant TDP1, AlphaScreen DNA substrate cleavage; Potency, µM (doses to about 130 µM), for inactives: at the top dose activity change, negative = inhibition, usual class: inhibitors; actives 0.28% (n = 350,000); AID 485290; also: potency is read from the fitted curve at half-maximal effect; nearly all actives have a fitted effect of over 40% in size
Target sequence (Q9NUW8 whole entry, looked up): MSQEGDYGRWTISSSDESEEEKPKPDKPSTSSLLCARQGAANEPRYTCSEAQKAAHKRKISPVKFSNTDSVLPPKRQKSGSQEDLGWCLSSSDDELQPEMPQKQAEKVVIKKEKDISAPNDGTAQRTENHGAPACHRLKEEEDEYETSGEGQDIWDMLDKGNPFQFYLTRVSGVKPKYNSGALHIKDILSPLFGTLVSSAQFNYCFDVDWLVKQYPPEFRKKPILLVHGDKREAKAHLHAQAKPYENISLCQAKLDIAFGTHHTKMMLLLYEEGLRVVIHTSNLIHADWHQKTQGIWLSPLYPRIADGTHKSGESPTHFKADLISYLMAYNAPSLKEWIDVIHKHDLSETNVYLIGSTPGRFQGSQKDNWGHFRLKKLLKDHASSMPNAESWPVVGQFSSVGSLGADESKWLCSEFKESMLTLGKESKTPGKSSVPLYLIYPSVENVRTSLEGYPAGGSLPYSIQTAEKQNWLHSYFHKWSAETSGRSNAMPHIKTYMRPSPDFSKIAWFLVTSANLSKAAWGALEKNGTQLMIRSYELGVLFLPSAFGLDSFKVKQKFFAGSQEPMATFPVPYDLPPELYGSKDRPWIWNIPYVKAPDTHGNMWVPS
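Steps: enzyme plus compound, 15 min RT; add biotin/phosphotyrosine-FITC oligonucleotide (15 nM final), react 5 min; add donor/acceptor beads (10 ug/ml final), 10 min; read AlphaScreen. Tdp1 at 1 nM final.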
IL1B secr inh: inflammasome signaling inhibition, IL-1 beta readout; THP-1 LPS/ATP IL-1B secretion, AlphaLISA, 16 h; stronger effect = lower value; activity change, % at 57.5 µM; AID 743279; actives 4.7% (n = 360,000); in the data active = activity change below about -50%; inconclusive = mostly about -30% to -49%
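THP-1 cells pretreated 1 hr with compounds (up to 57.5 uM final), then stimulated with LPS (250 ng/mL final) plus ATP (1.25 mM final); secreted IL-1B measured by AlphaLISA after 16 hr, decreased signal indicating inhibition.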
ELG1 repair inh: blocks ELG1-dependent DNA repair in HEK293T cells; Potency, µM (doses to about 46.1 µM), without a hit: top-dose activity change, negative = inhibition, usual class: inhibitors; HEK293T ELG1-luciferase reporter, luminescence, 16 h; DNA damage induced by 5-fluorouridine; actives 2.3% (n = 330,000); also: potency is read from the fitted curve at half-maximal effect; nearly all actives have a fitted effect of over 55% in size
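Cells (2,000 per well) received 5-fluorouridine plus test compound or DMSO and were incubated 16 hr at 37 °C, 5% CO2. Luciferase activity was read by luminescence 30 min after ONE-Glo addition; signal suppression marked inhibition of damage-induced ELG1 function.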
TDP1 cell noCPT: qHTS for Inhibitors of human tyrosyl-DNA phosphodiesterase 1 (TDP1): qHTS in cells in absence of CPT | actives 15% (n = 420,000) | Potency, µM (titrated, usually from 46.2 µM), for the others: at the highest dose activity change, negative = growth inhibition, most hits filed as inhibitors | DT40 Tdp1-/- hTDP1 cells, no CPT, ATP luminescence, 48 h; also: potency is read from the fitted curve at half-maximal effect; nearly all actives have a fitted effect of over 55% in size
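Seeded 400 DT40-hTDP1 cells/well (vehicle DMSO, no 20 nM CPT); pinned compounds; ≥48 hr at 37 °C; CellTiter-Glo luminescence as viability measure.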
The depositor's hits bear a star; u = inconclusive; x = no result given; [ ] = another dose, or the depositor's remark. Sampled rows, rich in hits. Any-hit rate of the full collection: about 19%. Unless noted, calls follow the shape of the dose curve; as a rule, active = well fitted curve in the direction sought with a large enough effect; inconclusive = small, poorly fitted or top-dose-only effect, or another doubt; inactive = no such curve, though single readings can be large; an effect the other way counts as inactive or inconclusive. % is scaled to controls: 0 for no effect and ±100 for the full control effect.

SMILES | Giardia killer | TDP1 cell CPT | TDP1 block | IL1B secr inh | ELG1 repair inh | TDP1 cell noCPT
CC1CN(S(=O)(=O)c2cc(C(=O)NCCC3=CCCCC3)ccc2Cl)CC(C)O1 (centres undefined) | -0.7 | 18.4µM* | 0.9% | 31.4 | u | 14.6µM*
CC(CNc1ccccc1O)C(=O)O (centres undefined) | 4.5 | u | x | -0.9 | -3.0% | 25.9µM*
CCc1cc(=O)[nH]c(SCc2nc(-c3cccc(Cl)c3)no2)n1 | x | 18.4µM* | 0.0% | x | x | 16.4µM*
C[C@@H]1CC=C[C@H]2[C@H]1C(=O)N(Cc1ccccc1)[C@H]2c1ccc(-c2ccc(F)cc2)cc1F | 9.5 | 16.4µM* | -5.9% | 56.6 | 0.0% | 13µM*
CCc1ccc(NC(=O)CSc2nnc(CNC(=O)c3ccco3)o2)cc1 | 0.0 | 0.0% | 1.9% | 30.0 | 0.0% | 0.9%
CC1(C(=O)Nc2ccc3c(c2)OCCO3)CCN1C(=O)CC1CCCC1 (centres undefined) | x | u | x | -4.2 | x | u
O=c1c2ccccc2ncn1-c1ccc(Cl)cc1[N+](=O)[O-] | -22.5 | u | 2.6% | -2.3 | 13.0% | u
CNC(=O)c1cc(Oc2ccc(NC(=O)c3[nH]c(-c4ccccc4)c4c3C(=O)N(C)C4=O)cc2)ccn1 | x | u | x | 37.3 | x | u
COc1ccccc1N1CCN(C(=O)CCCCn2c(=O)[nH]c3ccsc3c2=O)CC1 | -16.0 | u | 2.5% | -0.1 | u | 16.4µM*
COc1ccc(CCNC(=O)CCCn2c(=O)c3cccn3c3cccnc32)c(OC)c1OC | -6.3 | u | 1.7% | 0.0 | 13µM* | u
COc1ccc(CCN(C)C(=O)c2ccc(COc3ccccc3)o2)cc1OC | 14.6 | u | 4.6% | u | -28.5% | u
O=c1c(CCc2ccccc2)nc2cnc(N3CCNCC3)nc2n1Cc1ccc(F)cc1 | x | 1.03µM* | x | x | x | u
CCOc1cc(NC(=S)NCC(C)C)c(OCC)cc1NC(=O)c1ccco1 | 13.7 | 14.6µM* | 0.0% | -16.3 | -16.9% | u
COc1cc(OC)c(OC)cc1CNC(=O)c1cc(S(=O)(=O)N(C)c2ccccc2OC)ccc1C | 8.8 | u | x | -1.8 | x | u
CCOc1ccccc1NC(=O)c1cc(=O)[nH]c2ccc(S(=O)(=O)N3CCOCC3)cc12 | 6.4 | -6.9% | -3.4% | -20.1 | -14.3% | -8.2%
CO[C@H]1/C=C/O[C@@]2(C)Oc3c(C)c(O)c4c(O)c(c5c(c4c3C2=O)NC2(CCN(CC(C)C)CC2)N=5)=NC(=O)/C(C)=C\C=C\[C@H](C)[C@H](O)[C@@H](C)[C@@H](O)[C@@H](C)[C@H](OC(C)=O)[C@@H]1C | -24.0 | u | 20.6% | -13.7 | x | 20.6µM*
CSc1ccc(CN2CCC2(C)C(=O)NCc2cccs2)cc1 (centres undefined) | x | u | x | 0.0 | x | u
Clc1ccccc1-c1nc(NC2CCNCC2)c2ccccc2n1 | x | 10.3µM* | x | x | x | 25.9µM*
CCN(CC(=O)NCc1cccs1)S(=O)(=O)c1cccc(Br)c1 | -12.3 | -26.8% | -0.4% | -16.3 | 13.0% | u
COc1ccc(CN(Cc2cccn2C)C(=O)c2cc3cc(OC)ccc3[nH]2)cc1 | 10.2 | u | 6.5% | -80.8* | u | u
COc1cc(CC(NC(C)=O)C(=O)NC2CCN(S(=O)(=O)c3ccc(NC(C)=O)cc3)CC2)cc(OC)c1 (centres undefined) | 4.0 | 11.2% | x | -1.5 | 26.9% | 4.8%
CC(=O)N1C[C@H]2CON(C)[C@H]2C[C@H]1c1ccc(-c2ccccc2)cc1 | x | u | x | 8.1 | x | u
CCN1CCN(Cc2c(O)ccc3c(C)c(-c4ccccc4)c(=O)oc23)CC1 | x | u | 2.7% | x | x | 16.4µM*
O=[N+]([O-])c1ccccc1/C=C1\C=Cc2ccccc21 | x | 7.6% | x | x | x | -24.4%
O=C(NN1CCOCC1)c1ccccc1Br | -5.4 | -6.4% | 2.0% | 31.3 | 8.6% | -6.2%
SMILES | Giardia killer | TDP1 cell CPT | TDP1 block | IL1B secr inh | ELG1 repair inh | TDP1 cell noCPT
CCC(C)C(NC(=O)OC(C)(C)C)C(=O)NC1COC2CC(n3cc(F)c(=O)[nH]c3=O)OC12 (centres undefined) | -7.0 | x | 10.3% | x | x | x
COc1ccc(CC2(CO)CCN(C(C)Cc3ccc(Cl)cc3)CC2)cc1 (centres undefined) | 24.9 | u | x | -67.0* | -14.7% | u
COc1cc(OC)c(C(=O)/C=C/c2ccccc2)c(O)c1O | -2.2 | u | x | -100.2* | -32.0% | u
COc1cc2cnc(CCO[C@H]3CCCCO3)cc2cc1OC | -12.0 | 4.2% | -0.5% | -8.0 | u | -29.7%
Cc1ccc(CN(Cc2ccco2)C(=O)COc2c(C)cc(C)cc2C)cc1 | x | 23.1µM* | 1.2% | x | x | 9.2µM*
CCOc1ccc(N(CC(=O)Nc2ccc(OC)cc2)S(=O)(=O)c2ccc(Cl)cc2)cc1 | x | x | 4.7% | x | x | x
Cc1cccc(C)c1-n1nnnc1C(c1cccs1)N1CCN(C/C=C/c2ccccc2)CC1 (centres undefined) | x | u | x | -15.2 | x | u
N#C/C(=C/c1cccn1-c1cccc(C(=O)O)c1)c1ccc(Cl)cc1 | -7.1 | -0.1% | x | -5.7 | 3.0% | -8.5%
COc1cc2c(-c3cc(Br)ccc3O)nc3c(c(C)nn3-c3ccccc3)c2cc1OC | x | u | -5.7%[12.3 µM] | x | x | -24.1%
COc1ccccc1CCNC(=O)Cn1ccc2cc(S(=O)(=O)N3CCCCCC3)ccc21 | x | u | 0.0% | x | x | u
COc1ccc(N2CCN(C(=O)CCCCn3c(=O)[nH]c4ccsc4c3=O)CC2)cc1 | -29.4 | u | 0.5% | 15.2 | -12.5% | 25.9µM*
COc1cc(C2c3c([nH]c(=O)[nH]c3=O)Nc3ccc4ccccc4c32)cc(OC)c1OC (centres undefined) | 2.9 | -0.2% | x | -92.3* | u | -21.6%
O=C(NCCc1ccccc1Cl)c1ccc2c(=O)n(-c3ccccc3)c(=O)[nH]c2c1 | x | u | 2.9% | x | x | u
c1coc(-c2cc3nc(NC4CCCCC4)ccn3n2)c1 | x | u | x | -7.0 | x | 20.6µM*
CN(CC(=O)Nc1ccc(N2CCOCC2)cc1)Cc1cc(=O)n2ccsc2n1 | -26.2 | 18.4µM* | 2.4% | 45.0 | -17.6% | u
CCCOc1cccc(-c2cc(C(=O)NN)c3ccccc3n2)c1 | -12.8 | 9.2µM* | 8.9% | 64.7 | -20.0% | 10.3µM*
CCOc1ccc(N2C(=O)C(=O)/C(=C(/O)c3ccccc3)C2c2ccccc2[N+](=O)[O-])cc1 (centres undefined) | 6.3 | 16.4% | 0.0% | 6.3 | -6.0% | -15.7%
